RORg inh = qHTS for inhibitors of ROR gamma transcriptional activity. 310,000 tested, 5.4% active. Drosophila S2 Gal4-RORgamma UAS-luciferase reporter, 20 h. Potency, µM (series often up to 53.6 µM), most hits filed as inhibitors. Nuclear receptor ROR-gamma (Mus musculus), P51450; note: nearly all actives have a fitted effect of over 60% in size
Target sequence (P51450 whole entry, looked up, the tested form may be a part): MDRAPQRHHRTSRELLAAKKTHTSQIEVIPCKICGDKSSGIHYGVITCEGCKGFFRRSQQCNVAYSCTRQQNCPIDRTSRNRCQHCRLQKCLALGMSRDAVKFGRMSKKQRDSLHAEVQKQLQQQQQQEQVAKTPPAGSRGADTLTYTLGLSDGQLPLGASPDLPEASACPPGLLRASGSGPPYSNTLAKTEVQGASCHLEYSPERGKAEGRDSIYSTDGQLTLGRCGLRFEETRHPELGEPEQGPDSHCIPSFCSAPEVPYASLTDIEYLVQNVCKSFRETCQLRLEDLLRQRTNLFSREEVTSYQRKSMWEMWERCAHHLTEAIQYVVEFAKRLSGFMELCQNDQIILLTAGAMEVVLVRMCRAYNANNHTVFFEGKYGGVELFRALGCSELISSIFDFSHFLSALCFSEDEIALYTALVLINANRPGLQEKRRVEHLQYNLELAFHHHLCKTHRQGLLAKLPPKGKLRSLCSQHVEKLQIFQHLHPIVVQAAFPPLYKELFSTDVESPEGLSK
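Read-out: Photinus luciferase luminescence; inhibitors lower reporter signal. Insect Schneider cells with Gal4-ROR gamma fusion under metallothionein promoter, UAS reporter; 700 uM final copper sulfate induction, 20 hr, ambient temperature.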
MCF10A rerep = A quantitative high throughput screen for small molecules that induce DNA re-replication in MCF 10a normal breast cells; MCF 10A DNA re-replication, Hoechst nuclear intensity, 48 h; Potency, µM (series often up to 46.1 µM), hits mostly activators; 350,000 tested, 2.9% active; note: nearly all actives have a fitted effect of over 50% in size
SW480 rereplic = A quantitative high throughput screen for small molecules that induce DNA re-replication in SW480 colon adenocarcinoma cells | 340,000 tested, 1.8% active | SW480 DNA re-replication, Hoechst DNA content imaging, 48 h | Potency, µM (doses to about 46.1 µM), most hits filed as activators; note: nearly all actives have a fitted effect of over 55% in size
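Image-based DNA-content assay: after two days of treatment, nuclei were labelled with the DNA dye Hoechst and imaged, and hits were compounds raising the count of nuclei showing high fluorescence intensity.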
KB-V1 cytotox = qHTS assay for MDR1-selective chemotherapeutics: Primary screen using the drug-selected MDR subline cells KB-V1. KB-V1 MDR cells viability, CellTiter-Glo, 72 h. Potency, µM (top dose mostly 46.1 µM), usual class: cytotoxic. 400,000 tested, 3.4% active. AID 1347076, 2019; note: nearly all actives have a fitted effect of over 60% in size
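Cells of the MDR subline KB-V1 are plated, dosed with compound at multiple concentrations, and incubated 72 h at 37 degrees C; CellTiter-Glo is then added and luminescence read after 10 min.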
KB-3-1 tox = qHTS assay for MDR1-selective chemotherapeutics: Primary screen using the parental adenocarcinoma cell KB-3-1; KB-3-1 viability, CellTiter-Glo ATP luminescence, 72 h; Potency, µM (top dose mostly 46.1 µM), actives largely listed as cytotoxic; 400,000 tested, 1.4% active; AID 1347075, 2019; note: nearly all actives have a fitted effect of over 60% in size
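72 h, 37 °C compound treatment of KB-3-1 parental cells; CellTiter-Glo added, 10 min, luminescence read. Data corrected against DMSO-only plates and normalized before curve fitting.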
Gal4-VP16 FLuc = VP16 counterscreen qHTS for inhibitors of ROR gamma transcriptional activity; Drosophila S2 Gal4-VP16 UAS-luciferase, luminescence, 20 h; Potency, µM (series often up to 53.6 µM), most hits filed as inhibitors; 310,000 tested, 3.5% active; AID 2546, 2010;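 note: Gal4-VP16 expression switched on by copper sulfate through the metallothionein promoter; nearly all actives have a fitted effect of over 50% in size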
Of the large screens only hits and unclear results are named; the others gave an inactive call. Compounds with a hit are over-represented: about 10% of the library has one in this group of screens. Calls come from the whole dose curve; as a rule, active = well fitted curve in the direction sought with a large enough effect; inconclusive = small, poorly fitted or top-dose-only effect, or another doubt; inactive = no such curve, though single readings can be large; an effect the other way counts as inactive or inconclusive.

COc1ccc(NC(=S)NNC(=O)c2nnn(-c3ccccc3)c2C)cc1	SW480 rereplic 4.1µM, KB-V1 cytotox 18µM
Cc1ccc(N(C(=O)Cn2nnc(-c3ccc(C)o3)n2)C(C(=O)NC2CCCC2)c2ccncc2)cc1 (stereo unspecified)	none
O=C1C2CC=CCC2C(=O)N1c1cccc(OS(=O)(=O)c2ccc3ccccc3c2)c1 (stereo unspecified)	MCF10A rerep inconclusive, KB-V1 cytotox 21µM
COc1cc(OC)cc(-n2nnnc2SCC(=O)N2CCCC2)c1	none
CCOC(=O)c1c(NC(=O)CCl)sc(CN(C)C)c1-c1ccccc1	RORg inh inconclusive, MCF10A rerep inconclusive, SW480 rereplic inconclusive, KB-3-1 tox inconclusive, Gal4-VP16 FLuc inconclusive
COC(=O)C1=C(N)Oc2cc(C)n(CC3CCCO3)c(=O)c2C1c1ccccc1OC (stereo unspecified)	none
Cc1ccc(-c2cc(C(F)F)nc(S(C)(=O)=O)n2)cc1	RORg inh 10µM, MCF10A rerep 4.1µM, SW480 rereplic inconclusive, KB-V1 cytotox inconclusive, KB-3-1 tox inconclusive, Gal4-VP16 FLuc inconclusive
NS(=O)(=O)c1ccc(N=Nc2c(-c3ccccc3)[nH]n(-c3nc(-c4ccccc4)cs3)c2=O)cc1	MCF10A rerep inconclusive, SW480 rereplic 2.9µM, KB-V1 cytotox 21µM, KB-3-1 tox inconclusive
COc1ccc(C(=O)CSc2[nH]c(=O)cc(C(F)(F)F)c2C#N)cc1	RORg inh inconclusive, MCF10A rerep 18µM, SW480 rereplic inconclusive, KB-3-1 tox inconclusive
CCC(C)Sc1nc2ccccc2n1CC(=O)O (stereo unspecified)	RORg inh 12.6µM
COC(=O)Nc1sc2c(c1C(N)=O)CCCC2	none (no result: RORg inh, MCF10A rerep, SW480 rereplic, Gal4-VP16 FLuc)
CCOC(=O)c1sc(NC(=O)c2cccc(S(=O)(=O)N3CCN(C)CC3)c2)cc1C	RORg inh inconclusive, Gal4-VP16 FLuc inconclusive
Cc1oc(=O)c(NC(=O)c2cccc(Cl)c2)cc1C(=O)c1ccccc1	RORg inh 4.5µM, MCF10A rerep inconclusive, SW480 rereplic 21µM, KB-V1 cytotox inconclusive, Gal4-VP16 FLuc 5µM
CCCn1c2ccccc2c2cnn(CC(=O)NCCc3cc(OC)ccc3OC)c(=O)c21	none (no result: RORg inh, MCF10A rerep, SW480 rereplic, Gal4-VP16 FLuc)
CCCN1C(=O)c2ccccc2NC1c1ccc(OC)c(COc2ccc([N+](=O)[O-])cc2)c1 (stereo unspecified)	none (no result: RORg inh, MCF10A rerep, SW480 rereplic, Gal4-VP16 FLuc)
Cc1ccc(-n2c(C)cc(C(=O)CSc3nncs3)c2C)cc1	KB-V1 cytotox inconclusive, KB-3-1 tox 23.1µM
Cc1c(Cl)ccc2sc(N3CCN(C(=O)C4CC4)CC3)nc12	none (no result: RORg inh, MCF10A rerep, SW480 rereplic, Gal4-VP16 FLuc)
O=C(NN=C1c2ccccc2-c2ccccc21)c1ccccc1	SW480 rereplic inconclusive, KB-3-1 tox inconclusive
O=C(Cc1ccccc1)NCCc1cccc(Cl)c1	RORg inh inconclusive
CC1CCN(CCOc2ccc(OCc3ccccc3)cc2)CC1	MCF10A rerep inconclusive, KB-V1 cytotox 15µM
Cc1ccsc1-c1nc(-c2ccccc2)c(-c2ccccc2)[nH]1	RORg inh 4µM, SW480 rereplic inconclusive, KB-3-1 tox inconclusive, Gal4-VP16 FLuc inconclusive
Cc1cccc(-c2nnc3n2N=C(c2ccccc2)CS3)c1	KB-V1 cytotox 8.2µM, KB-3-1 tox inconclusive
COc1ccc2c(c1)nc(N)n2Cc1ccccc1	RORg inh inconclusive, Gal4-VP16 FLuc inconclusive
O=C(CNC(=O)C1CCCCC1)OCC(=O)c1ccc([N+](=O)[O-])cc1	none (no result: RORg inh, MCF10A rerep, SW480 rereplic, Gal4-VP16 FLuc)
COc1ccc(C(=O)C[C@@H]2OC[C@H](C(C)C)N2S(=O)(=O)c2ccc(C)cc2)cc1OC	KB-V1 cytotox 21µM (no result: RORg inh, MCF10A rerep, SW480 rereplic, Gal4-VP16 FLuc)
Cc1sc2nc(CN(Cc3cccs3)C(=O)C3CC3)[nH]c(=O)c2c1C	RORg inh 11µM
COC(=O)c1ccc(-c2nc3cc(Cl)c(N)cc3s2)cc1	RORg inh 5µM, MCF10A rerep 0.65µM, SW480 rereplic inconclusive
Cc1ncc(CO)c2c1Oc1nc(-c3ccc(F)cc3)nc(SCC(=O)N3CCCCC3)c1C2	none (no result: RORg inh, MCF10A rerep, SW480 rereplic, Gal4-VP16 FLuc)
CCn1c(=O)cc(SCC(=O)Nc2ccc3c(c2)OCO3)c2ccccc21	KB-V1 cytotox 16µM, Gal4-VP16 FLuc inconclusive
Cc1ccc(S(=O)(=O)Oc2ccccc2N2C(=O)C3CC=CCC3C2=O)cc1 (stereo unspecified)	KB-V1 cytotox 8.2µM
COc1ccc(C2=NOC(C(=O)NCc3cccs3)C2)cc1 (stereo unspecified)	MCF10A rerep 9.2µM, KB-V1 cytotox 2.9µM, KB-3-1 tox 6.5µM
Cn1c(SCC(=O)N(C2CCCCC2)C2CCCCC2)nnc1-c1cccs1	MCF10A rerep 13µM, SW480 rereplic inconclusive, KB-3-1 tox inconclusive
O=S(=O)(Nc1ccc(O)c(Sc2nc3ccccc3s2)c1)c1cc(Cl)ccc1Cl	KB-3-1 tox inconclusive (no result: RORg inh, MCF10A rerep, SW480 rereplic, Gal4-VP16 FLuc)
CCCCNC(=O)C1(C)CCN1C(=O)Cc1cccc2ccccc12 (stereo unspecified)	none (no result: RORg inh, MCF10A rerep, SW480 rereplic, Gal4-VP16 FLuc)
O=C(Nc1cccc2[nH]c([C@H]3C[C@H](O)[C@@H](CO)O3)nc12)NC(c1ccccc1)c1ccccc1	none (no result: RORg inh, MCF10A rerep, SW480 rereplic, Gal4-VP16 FLuc)
COc1ccc(Cn2cc(C(=O)c3ccc(C)c(C)c3)c(=O)c3ccccc32)cc1	none (no result: RORg inh, MCF10A rerep, SW480 rereplic, Gal4-VP16 FLuc)
CN1CCN(C(=S)c2cn(CCOc3ccccc3F)c3ccccc23)CC1	RORg inh 14.1µM, MCF10A rerep inconclusive, KB-V1 cytotox inconclusive
Cc1cc(C)cc(NC(=O)CSc2nnc(-c3ccccc3C)o2)c1	KB-V1 cytotox 12µM, Gal4-VP16 FLuc inconclusive
Cc1cccc(C(=O)NCC(=O)OCc2cc(=O)n3nc(C)sc3n2)c1	none (no result: RORg inh, MCF10A rerep, SW480 rereplic, Gal4-VP16 FLuc)
COc1ccc(-c2csc(NC(=O)c3c(C)noc3C)n2)cc1	none (no result: RORg inh, Gal4-VP16 FLuc)
CCOc1ncccc1C(=O)NCc1ccc(OC)cc1	MCF10A rerep inconclusive, SW480 rereplic 8.2µM, KB-V1 cytotox 13µM, KB-3-1 tox 15µM

Compound activity as filed in PubChem BioAssay.
